The values that follow come from the supplement of paper PMC8975748.

Where a name gives a salt, the structure may show the parent alone.

In the assay the test system is Saccharomyces cerevisiae BY4741 SeMeCo community. The experiment in a line: z-score of subpopulation abundance vs DMSO median, subpopulation auxotrophic for HL; higher = larger share of this subpopulation than in DMSO controls. The settings on record: 10 µM; 24 h; SM minimal medium; subpopulation (auxotrophy): HL. Here is the method:
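Fluorescent four-plasmid SeMeCo (self-establishing metabolically cooperating S. cerevisiae BY4741 community; plasmids pH-mRuby2, pL-mWasabi, pU-eCFP, pM-TagRFP657) was grown 24 h in minimal SM medium with each Selleck FDA-approved drug at 10 µM in 384-well plates. Cells were fixed and imaged by high-content confocal microscopy. For each auxotrophic subpopulation (and the prototroph), a z-score gives the deviation from the DMSO vehicle-control population median.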
In the case of `CN1C(=O)COc2c(C(=O)NC3CN4CCC3CC4)cc(Cl)cc21` (centres undefined) [Azasetron HCl], the “z-score of subpopulation abundance” value was 1.41.

With `N[C@@H]1C[C@H]1c1ccccc1` [Tranylcypromine (2-PCPA) HCl], the “z-score of subpopulation abundance” value is -0.72. The value for `CC(NC(C)(C)C)C(=O)c1cccc(Cl)c1` (centres undefined) [Amfebutamone (Bupropion) HCl] was 0.03. `CCN(CC)CCOC(=O)C(O)(c1ccccc1)c1ccccc1` [Benactyzine hydrochloride]: the “z-score of subpopulation abundance” value is -0.47. `O=C(O[C@H]1C[C@H]2CC[C@@H](C1)[N+]21CCCC1)C(O)(c1ccccc1)c1ccccc1` [Trospium chloride]: the “z-score of subpopulation abundance” value is -0.4. Under `COc1ccc2c(c1)[C@]13CCCC[C@@H]1[C@H](C2)N(C)CC3` [Dextromethorphan hydrobromide hydrate] stands -0.33; under `C[C@@H]1O[C@@H](O[C@H]2C[C@@H](O)[C@]3(CO)[C@H]4[C@H](O)C[C@]5(C)[C@@H](C6=CC(=O)OC6)CC[C@]5(O)[C@@H]4CC[C@]3(O)C2)[C@H](O)[C@H](O)[C@H]1O` [Ouabain], -1.05; under `O=c1cccc2n1C[C@@H]1CNC[C@H]2C1` [Cytisine], -0.4. The value for `CN1[C@@H]2CC[C@H]1C[C@@H](OC(=O)C(CO)c1ccccc1)C2` (some centres undefined) [Atropine sulfate monohydrate] was -0.69.

As to `C[N+](C)(C)CCCCCCCCCC[N+](C)(C)C` [Decamethonium Bromide], the “z-score of subpopulation abundance” value is -0.3.

For `CC[C@@]1(O)C(=O)OCc2c1cc1n(c2=O)Cc2cc3ccccc3nc2-1` [Camptothecin], the “z-score of subpopulation abundance” value was -0.59. The value for `CC[C@H]1CN2CC[C@]3(C(=O)Nc4ccccc43)[C@@H]2C[C@@H]1/C(=C\OC)C(=O)OC` [Rhynchophylline] was 0.04; that for `O=c1[nH]c2ccccc2n1CCCN1CCC(n2c(=O)[nH]c3cc(Cl)ccc32)CC1` [Domperidone] was 0.19; that for `CCC1=C[C@H]2CN3CCc4c([nH]c5ccccc45)[C@](C(=O)OC)(C2)[C@H]13` [Catharanthine] was -1.12. Under `CN1c2ccccc2C(NCCCCCCC(=O)O)c2ccc(Cl)cc2S1(=O)=O` (centres undefined) [Tianeptine sodium] stands -0.07; under `CCOC(=O)Nc1ccc(NCc2ccc(F)cc2)cc1N` [Retigabine 2HCl], 1.24. The value for `NC(=O)CN1CCCC1=O` [Piracetam] was 0.98. For `C=CN1CCCC1=O.II` [Povidone iodine], the “z-score of subpopulation abundance” value worked out at 2.13.

As to `Cn1cc(C2=C(c3cn(C4CCN(Cc5ccccn5)CC4)c4ccccc34)C(=O)NC2=O)c2ccccc21`, the “z-score of subpopulation abundance” value is -1.11. For the compound `CN1[C@@H]2C[C@@H](OC(=O)[C@H](CO)c3ccccc3)C[C@H]1[C@@H]1O[C@@H]12` [Scopolamine HBr trihydrate], the “z-score of subpopulation abundance” value is -0.72.

For the compound `Nc1nc(N)nc(NC2CC2)n1` [Cyromazine], the “z-score of subpopulation abundance” value was -0.97.

Consider `C[N+]1(C)[C@@H]2C[C@@H](OC(=O)[C@H](CO)c3ccccc3)C[C@H]1[C@@H]1O[C@@H]12` [Methscopolamine], for which the “z-score of subpopulation abundance” value is -0.05. Under `C=CCN1C[C@H](C(=O)N(CCCN(C)C)C(=O)NCC)C[C@@H]2c3cccc4[nH]cc(c34)C[C@H]21` [Cabergoline] stands -0.49; under `COc1ccc(C(CN(C)C)C2(O)CCCCC2)cc1` (centres undefined) [Venlafaxine], -1.14; under `CC(=O)OCC1=C(C(=O)O)N2C(=O)C(N)C2SC1` (centres undefined) [7-Aminocephalosporanic acid], -0.23.

For the compound `CN1[C@@H]2CC[C@H]1C[C@@H](OC(=O)[C@H](CO)c1ccccc1)C2` [Hyoscyamine], the “z-score of subpopulation abundance” value is -0.72. The value for `C[C@H]1O[C@H](O[C@H]2[C@H](O)[C@@H](O)[C@@H](O)[C@H](O)[C@@H]2O)[C@@H](N)C[C@@H]1NC(=N)C(=O)O` [Kasugamycin hydrochloride] was -0.07; that for `CN(C)[C@@H]1C(=O)C(C(N)=O)=C(O)[C@@]2(O)C(=O)C3=C(O)c4c(O)cccc4[C@@](C)(O)[C@H]3[C@H](O)[C@@H]12` [Oxytetracycline (Terramycin)] was 0.77; that for `CC(C)N(CCC(C(N)=O)(c1ccccc1)c1ccccn1)C(C)C` (centres undefined) [Disopyramide] was 2.14. For the compound `C[N+]12CCC(CC1)C(OC(=O)C(O)(c1ccccc1)c1ccccc1)C2` (centres undefined) [Clidinium Bromide], the “z-score of subpopulation abundance” value was -0.33. The value for `Nc1ccncc1` [4-Aminopyridine] was 0.38; that for `CC(C)(O)C(Cl)(Cl)Cl` [Chlorobutanol] was -0.54. Turning to `CN[C@@H]1[C@@H](O)[C@@H](O[C@@H]2[C@@H](O)[C@H](O[C@H]3O[C@H]([C@@H](C)O)[C@@H](O)[C@H](O)[C@H]3N)[C@@H](N)C[C@H]2N)OC[C@]1(C)O` [Geneticin (G418 Sulfate)], the “z-score of subpopulation abundance” value was -0.02. `CN[C@@H]1[C@@H](O)[C@@H](O[C@@H]2[C@@H](O)[C@H](O[C@H]3O[C@H](CN)CC[C@H]3N)[C@@H](N)C[C@H]2N)OC[C@]1(C)O.CN[C@@H]1[C@@H](O)[C@@H](O[C@@H]2[C@@H](O)[C@H](O[C@H]3O[C@H]([C@@H](C)N)CC[C@H]3N)[C@@H](N)C[C@H]2N)OC[C@]1(C)O.CN[C@@H]1[C@@H](O)[C@@H](O[C@@H]2[C@@H](O)[C@H](O[C@H]3O[C@H]([C@@H](C)NC)CC[C@H]3N)[C@@H](N)C[C@H]2N)OC[C@]1(C)O` [Gentamicin Sulfate]: the “z-score of subpopulation abundance” value was -1.11.
